Shown are actives, neighbours in structure and some others; about 5.3% of the full set was active somewhere.
Lassa entry inh – qHTS for Inhibitors of binding or entry into cells for Lassa Virus. Potency, µM (series often up to 37.9 µM), for inactives: top-dose activity change, negative = inhibition, hits mostly inhibitors. Lassa virus pseudotype entry inhibition, cell reporter. 1.2% of 300,000 active; calls by dose curve; tested in HEK293 cells; also: nearly all actives have a fitted effect of over 50% in size
Vaccinia mCherry – qHTS for Stage-Specific Inhibitors of Vaccinia Orthopoxvirus: mCherry Reporter Primary qHTS; AID 720579, 2013; Potency, µM (highest dose often 36.5 µM), for inactives: at the highest dose activity change, negative = inhibition, hits mostly inhibitors; Vaccinia virus mCherry reporter infection, fluorescence; 0.63% of 310,000 active; calls by dose curve; tested in A549 cells; also: nearly all actives have a fitted effect of over 35% in size
MARV entry inh – qHTS for inhibitors of binding or entry into cells for Marburg Virus; Marburg virus pseudotyped entry inhibition, cell reporter; Potency, µM (top dose mostly 37.8 µM), without a hit: at the top dose activity change, negative = inhibition, usual class: inhibitors; 1.8% of 300,000 active; AID 540276, 2011; calls by dose curve; tested in HEK293 cells
FMDV inh – High Throughput Screening for Foot and Mouth Disease Virus Antivirals. FMDV antiviral cell-based qHTS. Potency, µM (highest dose often 57.9 µM), for the others: at the highest dose activity change, negative = inhibition, actives largely listed as inhibitors. 1.2% of 410,000 active. AID 1159524, 2015; calls by dose curve; tested in HEK293T cells; also: read-out not given here; nearly all actives have a fitted effect of over 45% in size
Vaccinia Venus – qHTS for Stage-Specific Inhibitors of Vaccinia Orthopoxvirus: Venus Reporter Primary qHTS | Potency, µM (top dose mostly 36.5 µM), for inactives: at the top dose activity change, negative = inhibition, usual class: inhibitors | Vaccinia virus Venus reporter expression, fluorescence | 0.46% of 330,000 active; calls by dose curve; tested in A549 cells; also: nearly all actives have a fitted effect of over 30% in size
HCV inh – qHTS Assay for Inhibitors of Hepatitis C Virus (HCV); 3.4% of 340,000 active; Potency, µM (series often up to 41.8 µM), for inactives: at the top dose activity change, negative = inhibition, actives largely listed as inhibitors; Huh7.5.1 HCVcc-Cre infection, luciferase reporter, 44 h; active = well fitted inhibition curve with a large enough effect; inconclusive = small, poorly fitted or top-dose-only effect, or another doubt; inactive = no such curve, though single readings can be large or run the other way
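A cell-based infection assay in which seeded cells (1,000 per well) receive test compound after 4 h, are inoculated with HCVcc-Cre at approximately 0.5 moi, and are incubated 44 h before luminescence detection.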
* marks the source's active call; other numbers are inactive results; i = inactive; ? = inconclusive; . = no result given; [ ] = dose if it differs, or a comment. % is scaled to controls: 0 for no effect and ±100 for the full control effect; potency is read from the fitted curve at half-maximal effect.

SMILES | Lassa entry inh | Vaccinia mCherry | MARV entry inh | FMDV inh | Vaccinia Venus | HCV inh
CCN(CC)c1ccc(C2Nc3ccccc3-c3cc(C)nn32)cc1 (centres undefined) | ? | -17% | -8%[46.1 µM] | -12% | -12% | .
O=c1nc(N/N=C/C=C/c2ccccc2)cn[nH]1 | 2.2µM* | i | -9%[46.1 µM] | ? | -6% | 11%
COc1cccc(CNC(=O)c2c(OC)cc(=O)n3c2CCN(C(=O)c2ccc(C)cc2C)CC3)c1 | . | -3% | . | 2% | 9% | .
Cc1cc(N2CCCCCC2)nc(-c2ccccc2O)n1 | ? | . | ? | -22% | -27% | 13µM*
COC(=O)C/C=C\[C@@H](C)[C@@H](/C=N\OC[C@@H](O)COCc1ccco1)NS(=O)(=O)c1ccc(C)cc1 | . | . | 21%[14.2 µM] | . | . | .
COc1ccc(-c2nc(CN3CCN(c4cc(C)nc(C)c4)CC3)c(C)o2)c2ccccc12 | 11µM* | ? | ? | -8% | 11µM* | ?
O=C(O)c1cc(N2C(=O)C=CC2=O)cc(N2C(=O)C=CC2=O)c1 | -20% | -19% | 10µM* | -19% | -19% | 10%
Cc1ccc(CCNC(=O)c2cn(C)c3ccc(S(=O)(=O)N4CCCCC4)cc3c2=O)cc1 | 0%[46.1 µM] | ? | ? | 0% | -20% | .
CCOc1cc(/C=C2/C(=O)ON=C2C)cc(Br)c1O | . | i | . | ? | 6% | -13%
CCOc1cc(C=NNC(=O)N(c2ccccc2)c2ccccc2)ccc1O | . | -15% | . | 13% | -8% | .
Cc1[nH]c2ccccc2c1/C=N/NC(=O)c1cc(-c2cccs2)[nH]n1 | -21% | . | -36% | -7% | . | 11µM*
Cc1ccc2c(C)ccnc2c1 | . | -18% | . | . | -8% | .
Cc1ccc(-c2nc(CS(=O)CC(=O)NCCCN3CCN(Cc4ccccc4)CC3)c(C)o2)cc1 (centres undefined) | ? | ? | 11µM* | -23% | ? | 10µM*
Cc1ccc2c(Cl)c(C(=O)NCC3CCCO3)sc2c1 (centres undefined) | ? | . | ? | 25% | . | 2.2µM*
CC(=O)c1ccc(Oc2cc(C)nc(NCc3ccccc3)n2)cc1 | ? | -14% | ? | -29% | -25% | 13µM*
O=C(NC[C@@H]1CC[C@@H](Cc2ccc(-c3ccccc3)cc2)O1)Nc1ccc(Br)cc1 | . | -18% | . | -13% | ? | 5µM*
NC(=O)CC(NC(=O)c1ccc(Br)cc1)c1ccc(NCc2ccc(F)c(F)c2)c([N+](=O)[O-])c1 (centres undefined) | . | -19% | . | -19% | -21% | -11%
c1ccc2c(N3CCCC3)nc(-c3ccncc3)nc2c1 | -5% | . | ? | 14µM* | ? | ?
CCCN(CCC)[C@H]1CCc2c(F)ccc(O)c2C1 | 17% | . | 11µM* | . | . | .
O=C(NC(=O)c1cc([N+](=O)[O-])ccc1Cl)C1=C(N2CCCC2)COC1=O | . | ? | . | 20µM* | -23% | ?
COc1ccc(/C=N/NC(=O)c2cc3c(OC)ccc(OC)c3[nH]2)cc1O | ? | 7.1µM* | ? | -1% | ? | ?
S=C(NN=Cc1ccccn1)N(Cc1ccccn1)Cc1ccccn1 | ? | 5.6µM* | 1.3µM* | -15% | ? | 1.3µM*
C=CCNC(=O)c1onc(CSc2cccc(C)c2)c1C(=O)O | . | -12% | . | -15% | -1% | -9%[8.37 µM]
CNCCCOc1ccc(C(C)(C)c2ccccc2)cc1 | . | . | 0% | . | . | .
O=C(COc1ccc(F)cc1)N1CCCCCCC1 | 13%[46.1 µM] | i | 30%[46.1 µM] | 16% | -1% | 15%
SMILES | Lassa entry inh | Vaccinia mCherry | MARV entry inh | FMDV inh | Vaccinia Venus | HCV inh
COc1cccc(/C=N/NC(=O)c2ccncc2)c1OC(=O)c1ccc(Br)cc1 | ? | 4.5µM* | ? | -15% | -29% | ?
COc1cc(-c2c(-c3ccc4c(c3)OCO4)noc2-c2ccsc2)cc(OC)c1OC | . | -10% | . | . | -4% | .
CCOC(=O)N1CCN(C(=O)CCl)CC1 | ? | 2.2µM* | ? | ? | 3.2µM* | ?
Cn1nnc2c(N3CCN(c4ccccc4Cl)CC3)ncnc21 | 10%[46.1 µM] | -17% | . | 2% | -15% | .
C(=C\c1ccccc1)/C=N/Nc1nncc(-c2ccccc2)n1 | 0% | . | 32% | . | . | 3%
COC1=C(OC)C(=O)c2ccccc2C1=O | 21µM* | -16% | ? | . | -13% | .
CN1CCN(c2ccc(NC(=O)c3ccc(C(F)(F)F)cc3)cn2)CC1 | ? | -15% | ? | ? | -3% | 11µM*
COc1ccc(-c2nnn(Cc3ccccc3F)n2)cc1 | 3% | -11%[1.46 µM] | -1% | 26% | -13% | 11µM*
O=C(c1ccc(Cl)cc1)c1ccc(CN2C(=O)c3ccccc3C2=O)o1 | ? | -13% | 4% | -4% | -4% | -1%
O=C(Nc1cccc(NC(=O)c2ccccc2Cl)c1)c1ccc([N+](=O)[O-])o1 | ? | 7.9µM* | ? | -21% | ? | 10µM*
CCCc1nc2cccnc2n1C1CCN(C(=O)CC2NC(=O)c3ccccc32)CC1 (centres undefined) | . | -13% | . | -14% | -10% | .
Cc1ccc(S(=O)(=O)ON=C2CCN(S(=O)(=O)c3ccccc3)CC2)cc1 | -1% | . | -2% | 18% | . | 13%
COc1ccc(CNC(=O)c2cccc3c(-c4ccc(F)c(F)c4)coc23)cc1OC | . | 11% | . | -26% | -18% | .
Cc1ccc2nc(N3CCCCCC3)c(CN(CC3CCCO3)C(=O)c3cncs3)cc2c1 (centres undefined) | . | -17% | . | -12% | -9% | .
COc1ccccc1Nc1c2ccccc2nc2ccccc12 | ? | 11µM* | ? | ? | ? | 10µM*
COc1ccccc1N1CCN(C(=O)c2ccc(Nc3nc4ccccc4n4nnnc34)cc2)CC1 | 9%[46.1 µM] | -7% | -10%[46.1 µM] | 7% | 1% | .
C[C@@H]1CC[C@]2(C(=O)O)CC[C@]3(C)C(=CCC4[C@]56CC[C@@](O)(OC5)C(C)(C)C6CC[C@]43C)C2[C@H]1C (some centres undefined) | . | -25% | . | ? | -22% | 2µM*
COCCNc1c(-c2cc3ccc(C)c(C)c3[nH]c2=O)nc2ccccn12 | 5µM* | ? | ? | 16% | -13% | -18%
Cc1ccnc2ccc(I)cc12 | . | -20% | . | . | -9% | .
CCOc1ccc(NC(=O)Nc2ccc3c(c2)nnn3C)cc1 | -6% | -13% | 9% | . | -7% | 4%
C=CCNCCCCOc1ccc(OCc2ccccc2)cc1 | . | . | . | 29% | . | ?

High-throughput results deposited in PubChem BioAssay by National Center for Advancing Translational Sciences (NCATS).
